Apoferritin bind: binds horse apoferritin like a general anesthetic. apoferritin/1-aminoanthracene competitive binding, fluorescence. Potency, µM (titrated, usually from 77.5 µM), for inactives: top-dose activity change, negative = displacement, hits mostly inhibitors. hit rate 0.074% among 350,000. AID 485281; active = well fitted inhibition curve with a large enough effect; inconclusive = small, poorly fitted or top-dose-only effect; inactive = no such curve, though single readings can be large or run the other way; also: potency is read from the fitted curve at half-maximal effect; % is scaled to controls: 0 for no effect and ±100 for the full control effect; nearly all actives have a fitted effect of over 20% in size
Target sequence (P02791 2-175 limits assumed): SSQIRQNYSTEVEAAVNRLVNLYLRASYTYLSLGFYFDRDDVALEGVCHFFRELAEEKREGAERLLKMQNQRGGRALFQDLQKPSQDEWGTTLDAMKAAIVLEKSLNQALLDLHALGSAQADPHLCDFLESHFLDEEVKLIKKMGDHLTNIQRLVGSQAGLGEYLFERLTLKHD
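Horse-spleen apoferritin (10 uM) was mixed with 50% saturated 1-aminoanthracene in PBS, exposed to compounds for 10 min at room temperature, and read for fluorescence (ex 380 nm, em 535 nm). Competitive displacement was fitted with a four-parameter Hill equation.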
D2 antagonist: antagonizes the human D2 dopamine receptor; HEK293 TREx D2 cells, calcium flux, dopamine EC80; inhibition, % at 10 µM; hit rate 2% among 340,000; AID 485344; P14416; in the data active = inhibition above about 30%; inactive = below that, where a call was filed; also: 0% is about no effect
Target sequence (P14416 whole entry, looked up): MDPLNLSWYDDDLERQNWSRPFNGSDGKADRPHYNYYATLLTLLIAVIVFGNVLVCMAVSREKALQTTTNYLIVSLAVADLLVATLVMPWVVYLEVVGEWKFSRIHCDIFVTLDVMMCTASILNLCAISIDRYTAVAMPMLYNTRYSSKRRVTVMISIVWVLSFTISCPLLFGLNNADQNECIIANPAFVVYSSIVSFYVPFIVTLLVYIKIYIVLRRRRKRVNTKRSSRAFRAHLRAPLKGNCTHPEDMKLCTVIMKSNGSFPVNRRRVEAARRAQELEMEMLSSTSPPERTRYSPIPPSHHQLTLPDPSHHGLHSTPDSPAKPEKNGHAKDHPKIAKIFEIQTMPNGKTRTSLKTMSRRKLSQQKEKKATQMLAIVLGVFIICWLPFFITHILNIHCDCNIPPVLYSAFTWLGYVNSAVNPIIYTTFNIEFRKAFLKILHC
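HEK293 T-REx D2 cells, tet-induced, calcium dye no-wash. Cpd pintool add, 180 s kinetic, then EC80 DA, 180 s kinetic. Ca flux read.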
D2 ag-1: D2 dopamine receptor (human) agonism; activation, % at 2 µM; HEK293 T-REx D2 cells, calcium flux agonist mode; hit rate 0.53% among 340,000; P14416;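 active = activation over 3 SD above normal in the single-dose calcium agonist read, cut at about 30% in these data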; also: 0% is about no effect
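HEK293 Trex D2 cells, tetracycline-induced, o/n 30 C 5% CO2; no-wash Ca dye, RT 30–90 min; 10-cycle baseline, 23 nl cpd added, kinetic Ca read 180 s; agonist hits = positive Ca response.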
D2 PAM-1: potentiates the human D2 dopamine receptor allosterically; P14416; DiscoveRx D2 beta-arrestin cells, luminescence, 90 min; 100% = 57 uM dopamine signal; potentiation, % (no concentration beside the values); hit rate 0.23% among 360,000; in the data active = potentiation above about 50%; inconclusive = mostly about 30% to 49%
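PathHunter beta-arrestin assay in DiscoveRx D2 cells. Compounds were added with an EC20 of dopamine (50 nM final) for 90 min at 37 deg C. Luminescence was read 1 h after detection reagent, with 57 uM dopamine as the EC100 control.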
D2 ag-2: activates the human D2 dopamine receptor; P14416; DiscoveRx PathHunter D2 beta-arrestin, luminescence, 90 min; 100% = 57 uM dopamine signal; activation, % (test concentration not listed); hit rate 0.084% among 360,000; AID 624465; in the data active = activation above about 40%; inconclusive = between about 15% and that limit
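Agonist mode: compounds alone added to overnight-plated D2 PathHunter cells for 90 min at 37 C, with 57 uM final dopamine (EC100) defining full response. Beta-arrestin recruitment detected by chemiluminescent reagent, read after 1 h at ambient temperature.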
D2 PAM-2: positive allosteric modulators of human D2 dopamine receptor; P14416; HEK293 T-REx D2, calcium flux, EC20 dopamine potentiation; potentiation, % at 10 µM; hit rate 0.34% among 340,000; AID 485347;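 active = potentiation over 3 SD above the plate norm, cut at about 30% in these data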; also: 0% is about no effect
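Primary screen. Calcium kinetics in induced HEK293 T-REx D2 cells: compound pre-addition 180 s, EC20 dopamine, 180 s more.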
Starred values were filed as active, the others as inactive; i = inactive; u = inconclusive; x = no result shown; [ ] = remark or other dose. Sampled rows, rich in hits. Any-hit rate of the full collection: about 2.5%.

SMILES	Apoferritin bind	D2 antagonist	D2 ag-1	D2 PAM-1	D2 ag-2	D2 PAM-2
Cc1c(/C(Cc2ccccc2)=N/O)c2ccccc2n1C	-14%	37*	4	0	-3	-2
Cc1ccc(CN2CC(C(=O)O)CC2=O)cc1 (stereo unspecified)	-5%	14	1	-6	-1	30*
COc1ccc(-n2c(Cc3cccn3C)nnc2SCC(=O)NC2CCCC2)cc1	2%	-8	-2	-4	5	-3
CC1=C(C(=O)Nc2ccccc2)C(c2ccco2)C(C#N)=C(SCC(=O)OC(C)C)N1 (stereo unspecified)	u	2	0	-9	-2	-1
COc1ccc(C(=O)Nc2cc3c(oc2=O)CCCC3=O)cc1	-11%	10	2	-1	-6	44*
Cc1ccc(CCNC(=O)C2CCC(CNc3c(N4CCCC4)c(=O)c3=O)CC2)cc1 (stereo unspecified)	-2%	1	0	-7	2	-3
O=C(C1CC1)N1CCc2cc(Br)cc(S(=O)(=O)NC3CCCCC3)c21	5%	40*	0	-6	-3	-4
CN(Cc1ccccc1)CC(O)COc1ccc(CNCCCOc2cccnc2)cc1 (stereo unspecified)	-10%	26	0	-30	1	-15
CC1(C(=O)O)CCC(C(=O)Nc2ccc(OC(F)(F)Cl)cc2)C1(C)C (stereo unspecified)	10%	43*	1	-8	2	-5
CCCCNc1c2c3c(cccc3n(C)c1=O)C(=O)c1ccccc1-2	-12%	11	93*	-6	0	-12
COc1cccc(C(=O)O/N=C(\N)c2ccc(C)cc2)c1	-5%	-12	-1	u	0	13
COc1ccc(C(=O)NNC(=O)Cn2nc(C)cc2C)cc1S(=O)(=O)N1CCOCC1	x	x	x	-9	-7	x
S=C(NCc1ccc(Cl)c(Cl)c1)NCc1ccco1	-15%	3	0	5	4	-6
C=CCSc1nc(C)c(CC=C)c(=O)[nH]1	-5%	-11	1	-4	-2	35*
CSc1ccc(S(=O)(=O)NCC(=O)OCC(=O)NCCc2ccccc2)cc1[N+](=O)[O-]	x	33*	-1	3	2	14
CCc1ccc(NC(=S)NC2CC3CCCC(C2)N3Cc2ccccc2)cc1 (stereo unspecified)	-7%	40*	0	-21	-2	8
CCOc1ccc(NC(=O)Cn2nnc3c(cnn3-c3ccc(F)cc3)c2=O)cc1	-13%	-16	-2	-11	-3	4
COc1ccc(C(=O)c2c(C(F)(F)F)oc3c2C(=O)c2ccccc2C3=O)cc1OC	u	31*	2	u	u	5
CN1CCC(N(C)S(=O)(=O)c2ccc(F)cc2F)CC1	3%	33*	2	-15	-2	-8
O=C(Oc1ccccc1C(=O)N1CCOCC1)c1cccc(Br)c1	-23%	47*	0	-12	0	3
COc1ccc(NC(=O)Nc2ccccc2SC)cc1	-14%	-27	-1	-14	-5	-12
COc1cc(CNCc2ccccn2)ccc1OCc1ccc(Cl)cc1Cl	20µM*	4	0	-17	-6	2
COc1cccc(NC(=O)/C=C/c2ccc(S(=O)(=O)N3CCOCC3)cc2)c1	x	47*	0	-4	-2	-21
CCOc1ccc(-c2nnc(NC(=O)Cc3ccc(OC)cc3)o2)cc1	16%	35*	0	-7	-4	-8
COc1cccc(C2c3[nH]c4ccccc4c3CCN2CCCn2cccn2)c1 (stereo unspecified)	-4%	x	x	-5	-5	5
SMILES	Apoferritin bind	D2 antagonist	D2 ag-1	D2 PAM-1	D2 ag-2	D2 PAM-2
CCCCCCOC1(c2ccccc2)OC(=O)c2ccccc21 (stereo unspecified)	u	-1	1	-12	-4	-1
COc1cc(C2CC(=O)n3c(nc4ccccc43)S2)cc(OC)c1OC (stereo unspecified)	117%	-2	0	x	x	30*
COc1ccc(NC(=O)c2ccco2)cc1NC(=O)c1cc(OC)c(OC)c(OC)c1	-19%	x	-1	x	x	-7
CCn1cc(CN2CCC(C(=O)Nc3ccc(Oc4cccnc4)cc3)CC2)cn1	-16%	31*	-3	17	-4	-6
Cc1cc(=O)nc2c3ccccc3n(CC(=O)Nc3ccccc3Br)n12	-2%	0	-1	0	-4	14
CCC(C)c1ccc(NC(=S)N2CCN(c3ccccn3)CC2)cc1 (stereo unspecified)	-5%	20	30*	2	3	-5
Cc1ccc(S(=O)(=O)N(C)C)cc1NC(=O)CSc1ncc(C(F)(F)F)cc1Cl	-9%	37*	1	-6	1	-39
Cc1cccc(C)c1OCC(O)Cn1nnc2ccccc21 (stereo unspecified)	-14%	-17	-1	-2	-4	-4
COc1ccc(OC)c(C2C3CN(C(C)C)CC=C3C(C#N)=C(N)C2(C#N)C#N)c1 (stereo unspecified)	-9%	-7	4	-49	-6	-15
CC(NC(=O)c1ccco1)C(=O)NC(C)c1cc(F)c(Cl)cc1Cl (stereo unspecified)	-2%	-3	1	-19	-5	30*
C/C(N)=C(/C#N)C(=O)COC(=O)CC1CCCC1	u	-2	1	3	2	-13
CCN(Cc1nc(-c2ccccc2)no1)C(=O)COc1cccc(OC)c1	-11%	14	-3	-11	0	x
COc1ccc(-c2csc(NC3=NCCCCC3)n2)cc1	-10%	6	0	-14	-1	-4
O=C(/C=C\c1ccc2c(c1)OCO2)c1ccc(F)cc1	-12%[15.3 µM]	x	x	x	x	x
N#CC(C#N)=c1ccc2c(c1)N1C3=C(CCCC3)CC3CCCCC31N=2 (stereo unspecified)	-5%	3	3	71*	3	6
Cn1c(=O)[nH]c(=O)c2c1nc(N1CCOCC1)n2CCN1CCOCC1	-14%	-6	1	-3	-4	3
Cc1sc2nc(CSCC(=O)N(C)CC(=O)Nc3ccc(F)cc3)[nH]c(=O)c2c1C	x	-9	3	-10	-2	7
COc1ccc2cc(C(C)C(=O)N3CCC(C(N)=O)CC3)ccc2c1 (stereo unspecified)	7%	-16	-2	-5	0	32*
